Measured values as given in PubChem BioAssay AID651898 (Broad Institute, 2012).
Some of the results follow. Active and inactive are the calls of the source. No rule for the calls is given here.

Assay: HepG2 hepatoma cell viability loss – plate reader, cherry-pick, two tests, cytotoxicity control, dose response (AID 651898)
Conditions: max activity: at 12 µM, test 1 unless noted

SMILES: Cc1nc(=O)c(-c2ccccc2)c(C)n1-c1ccc(Br)cc1
- max activity: 19% (inactive)

SMILES: Cc1ccc(Cc2c(C)nc3nc(SCC(=O)NCCN4CCOCC4)nn3c2C)cc1
- max activity: -6.95% [at 0.38 µM, test 1] (inactive)

SMILES: Cc1c(OC(C)C(=O)NCC2CCC(C(=O)O)CC2)ccc2c1oc(=O)c1ccccc12 (stereo not given)
- max activity: 38.2% (inactive)

SMILES: Cn1c(=O)c2c(nc(OCc3cccnc3)n2Cc2ccccc2)n(C)c1=O
- max activity: -11.3% [at 26 µM, test 1] (inactive)

SMILES: C=C(C)CSc1nc(N)c2c3c(sc2n1)CCC3
- max activity: -7.76% [at 1.6 µM, test 1] (inactive)

SMILES: CC1(C)CC(=O)C=C(c2ccc3ncccc3c2)C1
- max activity: -17% (inactive)

SMILES: O=C(c1ccncc1)N1CC[C@@H]2[C@H]1c1cc(Br)ccc1N[C@@H]2CO
- max activity: -16.4% [measured here: replicate test 2 max activity, at 0.8 µM, test 2]
- outcome: inactive

SMILES: Cc1c2cnn(CC(=O)NCc3ccccn3)c(=O)c2c(C)n1Cc1ccc(Cl)cc1
- max activity: 24.2% [at 26 µM, test 1] (inactive)

SMILES: O=c1[nH]c(N2CCN(Cc3ccc4c(c3)OCO4)CC2)nc2c1CCCC2
- max activity: -9.65% [at 0.38 µM, test 1] (inactive)

SMILES: C=CCn1c(SCc2c(C(=O)OC)sc(N)c2C(=O)OC)nnc1-c1ccc(Cl)cc1
- max activity: -11.6% [at 1.6 µM, test 1] (inactive)

SMILES: CC(=O)O[C@]1(C(C)=O)CC[C@H]2[C@@H]3C=C(C)C4=CC(=O)CC[C@]4(C)[C@H]3CC[C@@]21C
- max activity: 5.11% [at 1.6 µM, test 1] (inactive)

SMILES: CC(=O)CSc1nnc(CSc2ncccn2)n1C1CCCCC1
- max activity: 18.7% [at 1.6 µM, test 1] (inactive)

SMILES: COCCNC(=O)C[C@H]1CC[C@@H]2[C@H](COc3ccc(NC(=O)Nc4cccc(F)c4)cc3C(=O)N2C)O1
- max activity: 9.85% [measured here: replicate test 2 max activity, at 3 µM, test 2]
- outcome: inactive

SMILES: O=C(CSc1n[nH]c(-c2cccnc2)n1)Nc1ccnc2ccccc12
- max activity: 8.04% (inactive)

SMILES: CN1c2ccc(-c3ccccc3)cc2[C@H]2[C@H](CCN2C(=O)Cc2ccccn2)[C@H]1CO
- max activity: 20.8% [measured here: replicate test 2 max activity, at 23.5 µM, test 2]
- outcome: inactive

SMILES: CCC(CO)Oc1cc(NC(=O)c2cccc(F)c2)c2ncn(C(C)C)c2c1 (stereo not given)
- max activity: 10.6% [measured here: replicate test 2 max activity, at 0.195 µM, test 2]
- outcome: inactive

SMILES: COc1cc(-c2n[nH]c(=S)n2Cc2ccccc2)cc(OC)c1OC
- max activity: -15.9% (inactive)

SMILES: CCCOc1ccc2c3c(c(=O)oc2c1OCCC)CCC3
- max activity: 27.7% [at 26 µM, test 1] (inactive)

SMILES: CS(=O)(=O)N1[C@H](C(=O)NCc2ccncc2)[C@@H](CO)[C@@H]2Cn3c(ccc(C4=CCCCC4)c3=O)[C@@H]21
- max activity: -13.1% [measured here: replicate test 2 max activity, at 3 µM, test 2]
- outcome: inactive

SMILES: Cc1nc2nc(SCC(=O)NCc3ccco3)nn2c(C)c1Cc1ccccc1
- max activity: 6.48% [at 0.195 µM, test 1] (inactive)
